Source: PubChem BioAssay (NCATS)
Results filed as inconclusive are left out. Where a call stands in place of a potency, no number is given. Calls of active or inactive are those of the source. Unless noted, calls follow the shape of the full dose curve.

Experiments:
[1] = qHTS for Inhibitors of the Functional Ribonucleoprotein Complex (vRNP) of Lassa (LASV) Arenavirus: LASV Primary Screen - GLuc reporter signal (AID 1347082; calls by dose curve; tested in HEK293 reporter line; also: nearly all actives have a fitted effect of over 60% in size; also: potency is read from the fitted curve at half-maximal effect)
[2] = qHTS for Inhibitors of the Functional Ribonucleoprotein Complex (vRNP) of Lassa (LASV) Arenavirus: Viability assay - alamar blue signal for LASV Primary Screen (AID 1347083; calls by dose curve; tested in HEK293 reporter line; also: nearly all actives have a fitted effect of over 80% in size)
[3] = Cytotoxicity counterscreen for inhibitors of SARS-CoV-2 cell entry (AID 1645845); also: nearly all actives have a fitted effect of over 50% in size; also: potency is read from the fitted curve at half-maximal effect
Summary of the method: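 Counterscreen run in the same HEK293-ACE2 line as the pseudotyped-particle entry assay, without particles. Viability after 48 h at 37 C was read as ATP luminescence, scaled between cell-containing and cell-free wells.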

[4] = Primary qHTS to identify inhibitors of SARS-CoV-2 cell entry (AID 1645846); details: activity change, negative = inhibition: at 57.1 µM (top of the series) unless noted; also: nearly all actives have a fitted effect of over 45% in size; also: potency is read from the fitted curve at half-maximal effect
Summary of the method: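 Entry measured by luciferase signal 48 h after adding SARS-CoV-2-S pseudotyped MLV particles to HEK293-ACE2 cells preincubated 1 h with compounds. Normalisation: bald particles and spike particles.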

[5] = qHTS for Inhibitors of the Functional Ribonucleoprotein Complex (vRNP) of Lymphocytic Choriomeningitis Arenaviruses (LCMV): Viability assay - alamar blue signal for LCMV Primary Screen (AID 1347085; calls by dose curve; tested in HEK293 reporter line; also: nearly all actives have a fitted effect of over 80% in size; also: potency is read from the fitted curve at half-maximal effect)
[6] = biological target: Nucleoprotein (Lymphocytic choriomeningitis virus (strain Armstrong)) (UniProt P09992); assay: qHTS for Inhibitors of the Functional Ribonucleoprotein Complex (vRNP) of Lymphocytic Choriomeningitis Arenaviruses (LCMV): LCMV Primary Screen - GLuc reporter signal (AID 1347086); also: nearly all actives have a fitted effect of over 70% in size; also: potency is read from the fitted curve at half-maximal effect
Nucleoprotein (Lymphocytic choriomeningitis virus (strain Armstrong)), sequence (P09992 whole entry, looked up): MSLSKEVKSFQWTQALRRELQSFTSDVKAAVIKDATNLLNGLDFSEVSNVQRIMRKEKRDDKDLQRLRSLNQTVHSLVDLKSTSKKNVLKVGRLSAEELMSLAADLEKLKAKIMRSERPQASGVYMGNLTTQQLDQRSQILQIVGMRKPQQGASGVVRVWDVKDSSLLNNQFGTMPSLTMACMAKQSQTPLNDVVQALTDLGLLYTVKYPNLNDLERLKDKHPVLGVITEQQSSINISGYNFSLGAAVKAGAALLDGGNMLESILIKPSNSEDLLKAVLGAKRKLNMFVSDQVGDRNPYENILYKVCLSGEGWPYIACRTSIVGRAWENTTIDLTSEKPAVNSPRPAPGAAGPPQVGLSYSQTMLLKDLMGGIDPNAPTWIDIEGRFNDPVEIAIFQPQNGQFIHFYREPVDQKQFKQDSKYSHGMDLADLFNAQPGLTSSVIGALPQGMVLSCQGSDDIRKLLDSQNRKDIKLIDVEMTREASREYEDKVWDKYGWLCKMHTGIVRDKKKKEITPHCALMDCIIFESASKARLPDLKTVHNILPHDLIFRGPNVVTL

[7] = Confirmatory qHTS for activators (rescue) of SARS-CoV-2 Cytopathic Effect (CPE) (AID 1508606); also: nearly all actives have a fitted effect of over 70% in size
[8] = Confirmatory qHTS to identify inhibitors of SARS-CoV-2 cell entry (AID 1645844); also: potency is read from the fitted curve at half-maximal effect; nearly all actives have a fitted effect of over 45% in size
Summary of the method: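 HEK293-ACE2, overnight seeding; cpd 1 h, 37C/5% CO2; + SARS-CoV-2-S MLV PP (Wuhan-Hu-1, ΔC19); 48 h; Bright-Glo luminescence. Data normalised to S PP and bald PP wells.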

SMILES: CCCn1c(=O)c2[nH]c(-c3cnn(Cc4cccc(C(F)(F)F)c4)c3)nc2n(CC)c1=O
- Potency [1]: inactive
- Potency [2]: inactive
- Potency [3]: inactive
- activity change, negative = inhibition [4]: -10.8%

SMILES: COc1cc(O)c2c(=O)c(-c3ccc(O[C@@H]4O[C@H](CO)[C@@H](O)[C@H](O)[C@H]4O)cc3)coc2c1
- Potency [1]: inactive
- Potency [5]: inactive
- Potency [6]: inactive

SMILES: COc1cc2c(Nc3ccc(NC(=O)c4ccccc4)cc3)ncnc2cc1OCCCN1CCOCC1
- Potency [1]: inactive
- Potency [5]: inactive
- Potency [6]: inactive
- Potency [3]: 31.6 µM (active)
- Potency [4]: 7.94 µM (active)

SMILES: Cn1cc(-c2ccncc2)c(-c2ccc(OCc3ccc4ccccc4n3)cc2)n1
- Potency [1]: 21.7 µM (active)
- Potency [5]: inactive
- Potency [6]: 21.7 µM (active)
- Potency [7]: inactive

SMILES: COc1cc2c(Nc3ccc(Cl)c(Cl)c3F)ncnc2cc1OCC1C[C@@H]2CN(C)C[C@H]2C1
- Potency [1]: 8.63 µM (active)
- Potency [5]: 1.93 µM (active)
- Potency [6]: 2.43 µM (active)

SMILES: COc1cc(OC)c(NC(=O)Nc2cc(C)on2)cc1Cl
- Potency [1]: inactive
- Potency [5]: inactive
- Potency [6]: inactive
- Potency [3]: inactive
- activity change, negative = inhibition [4]: -15.8%

SMILES: O=C1NC(=O)C(=Cc2ccc3nccnc3c2)S1
- Potency [1]: inactive
- Potency [5]: inactive
- Potency [6]: inactive

SMILES: C[C@]12CC[C@@H]3c4ccc(O)cc4CC[C@H]3[C@H]1[C@@H](O)[C@@H](O)[C@H]2O
- Potency [1]: inactive
- Potency [5]: inactive
- Potency [6]: inactive
- Potency [3]: inactive

SMILES: O=c1c(O)c(-c2ccccc2)oc2ccccc12
- Potency [1]: inactive
- Potency [5]: inactive
- Potency [6]: inactive

SMILES: COc1ccc(C2CC(c3ccccc3)=NN2c2ccc(S(N)(=O)=O)cc2)cc1 (stereo not drawn)
- Potency [1]: inactive
- Potency [5]: inactive
- Potency [6]: inactive
- Potency [3]: inactive
- activity change, negative = inhibition [4]: -0.201%

SMILES: O=C(O)C1(Cc2cccc(Nc3nccs3)n2)CCC(Oc2cccc(Cl)c2F)CC1 (stereo not drawn)
- Potency [1]: inactive
- Potency [5]: inactive
- Potency [6]: inactive
- Potency [8]: 10.8 µM (active)
- Potency [3]: inactive

SMILES: C=CC(=O)Nc1cc(NC(=O)c2ccc(C)c(NC(=O)c3ccno3)c2)cc(C(F)(F)F)c1
- Potency [1]: inactive
- Potency [5]: inactive
- Potency [6]: inactive

SMILES: C[C@@H]1C(=O)O[C@H]2[C@H](O)[C@@]34[C@H]5CC(C(C)(C)C)[C@]36[C@H](OC(=O)[C@H]6O)O[C@]4(C(=O)O5)[C@@]12O (stereo partly drawn)
- Potency [1]: inactive
- Potency [5]: inactive
- Potency [6]: inactive

SMILES: Cc1nc(NC(=O)N2CCC[C@@H]2C(N)=O)sc1-c1csc(C(C)(C)C)n1
- Potency [1]: inactive
- Potency [5]: inactive
- Potency [6]: inactive

SMILES: COc1cc2c(cc1OC)C(C)N(Cc1ccc3c(c1)OCO3)CC2 (stereo not drawn)
- Potency [1]: inactive
- Potency [5]: inactive
- Potency [6]: inactive

SMILES: Nc1ncnc2c1nc(Cl)n2[C@@H]1O[C@H](CO)[C@@H](O)[C@@H]1O
- Potency [1]: inactive
- Potency [5]: inactive
- Potency [6]: inactive
- Potency [3]: inactive

SMILES: COc1ccc(-c2oc3cc(OC)c(O)c(OC)c3c(=O)c2OC)cc1O
- Potency [1]: inactive
- Potency [5]: inactive
- Potency [6]: inactive
